For 40 molecules, growth results are on record in PubChem BioAssay (NCI).

Molecules are shown by their SMILES. About 83,000 compounds went through this panel and 20% of them were active in at least one assay; those are over-represented in the sample as a whole.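 Values shown are percent growth following 48 h exposure of cells in 96-well plates to a single concentration of compound; below 10 was considered active.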 Values without a mark were called inactive. Calls of active or inactive are those of the source.

The test has as its system HT29 colon. As to the kind of experiment: NCI-60 one-dose screen, 48 h (100 = growth as untreated, 0 = no growth, -100 = all killed). The settings on record: 10 µM unless noted. As for the experimental part:
Growth inhibition of the HT29 human tumor cell line is measured as a screen for anti-cancer activity. Cells are grown in 96 well plates and exposed to the test compound for 48 hours. Compounds are tested at a single concentration, which is 10^-5 M for most compounds. The reported endpoint is percent growth (GI% or GIPRCNT), where numbers from 0 - 100% represent growth inhibition, and numbers from -100% - 0 represent cell death. For example, a value of 40 represents 60% growth inhibition. A value of 0 means no net growth occurred over the course of the experiment. A value of -40 indicates 40% of cells at the beginning of the experiment died by the end of the experiment. A value of -100 means all cells are dead at the end of the experiment.
NCI-60 Human Tumor Cell Lines Screen was performed using the standard one-dose NCI protocol, which is described in more detail at https://dtp.cancer.gov/discovery_development/nci-60/default.htm.
Compounds with GIPRCNT values below 10 were considered active. Activity score was based on GIPRCNT using the following formula: […]
Score is 0 for GIPRCNT values of 100 or above, 50 for GIPRCNT values of 0, and 100 for GIPRCNT values of -100.
Consider `CC(Oc1ccc(C(=O)NS(=O)(=O)C(C)(C)C)cc1C(F)(F)F)c1ccc(Oc2ccccc2)cn1` (stereo not given), for which the growth is 59.5%.
Turning to `CC(C)(C)CC(C)(C)Nc1c(-c2ccc(C(F)(F)F)cc2)nc2cnccn12`, the growth was 57.4%.
Then `CC(=O)[C@@H]1CC[C@]2(C(N)=O)CC[C@]3(C)[C@H](CC[C@@H]4[C@@]5(C)CCC(=O)C(C)(C)[C@@H]5CC[C@]43C)[C@@H]12`, with 95.9%; and `O=S(=O)(c1ccc(N/N=C\c2ccccc2)cc1)c1ccc(N/N=C/c2ccccc2)cc1`, with 54.7%; and `COc1ccccc1/C=N/NC1=NC2C(N1)N(C)C(=O)N2C` (stereo not given), with 111%.
As to `COc1cccc(CCC(=O)c2cc3c(N)c(C(=O)Nc4cccc(Cl)c4C)sc3nc2C)c1`, the growth is 10.8%.
`C[C@@H]1CN(Cc2ccc(/C=C/c3n[nH]c4ccc5nc(-c6cn[nH]c6C(F)(F)F)c6c(c5c34)CCCC6)cc2)C[C@H](C)O1`: the growth was 7.17% (active).
To `CCCC/C(=N\N=C(N)N)c1ccc(F)cc1` belongs 1.87% (active).
In the case of `C#CCn1cc(C=C2C(=O)NC(=S)NC2=O)c2cc(Cl)ccc21`, the growth is 13.6%.
In the case of `COc1ccc(NC(=O)c2sc3nc(C)c(C(=O)CCc4cccc(OC)c4)cc3c2N)cc1`, the growth was 67.4%.
To `CCOC(=O)C1=C(C)NC(C)=C(C(=O)OCC)C1c1cc(Br)c(O)c(OC)c1` belongs 71.4%; to `Cc1ccc(C2C3CC4CCCCC4N3[C@@]3(C(=O)Nc4cc(Cl)ccc43)C2C(=O)c2nc3ccccc3[nH]2)cc1` (stereo not given in full), 19.5%.
On to `CCNC(=O)c1[nH]cc(-c2ccc(OC)cc2)c1-c1cc(OC)cc(OC)c1`, for which the growth was 94.6%.
As to `CC[C@@]12C=CCN3CC[C@]4(c5cc(NC(=O)COc6cc(OCC(=O)Nc7cc8c(cc7OC)N(C)[C@H]7[C@@](O)(C(=O)OC)[C@H](OC(C)=O)[C@]9(CC)C=CCN%10CC[C@]87[C@@H]%109)cc7oc(-c8ccccc8)cc(=O)c67)c(OC)cc5N(C)[C@@H]4[C@](O)(C(=O)OC)[C@H]1OC(C)=O)[C@H]32`, the growth is 1.38% (active).
Regarding `COc1ccc(/C(C)=N/NC(=O)CSc2nc3ccccc3c(=O)n2Cc2ccc(S(N)(=O)=O)cc2)c(OC)c1`, the growth is 111%.
To `CC1(C)NCCC[C@]2(C)[C@H]3CC=C4[C@@H]5C[C@@](C)(CO)CC[C@]5(C)CC[C@@]4(C)[C@]3(C)CC[C@@H]12` belongs 5.18% (active).
With `CCCCCCCCCCCCCCCCCCOc1ccccc1N`, the growth is 92.5%.
With `Cc1nc2sc(C(=O)Nc3ccccc3)c(N)c2cc1C(=O)c1ccc(C(F)(F)F)cc1`, the growth is 103%.
Consider `C=CCn1c(SCC(=O)Nc2ccc(C(=O)/C=C/c3cc(OC)c(OC)c(OC)c3)cc2)nnc1-c1cc(-c2ccc(S(C)(=O)=O)cc2)nc2ccccc12`, for which the growth was 81.3%.
On to `COc1cc(/C=C/C(=O)c2ccc(Nc3ncnc4ccccc34)cc2)cc(OC)c1`, for which the growth was -38.1% (active).
`COc1ccc(NC(=O)c2sc3nc(C)c(C(O)c4ccc(OC)cc4)cc3c2N)cc1` (stereo not given): the growth is 4.97% (active).
As for `COc1cc2ncnc(Nc3ccc(C(=O)/C=C/c4ccc(C(F)(F)F)cc4F)cc3)c2cc1OC`, the growth is 98.8%.
On to `O=S(=O)(NCCCNc1nccc(-c2c(-c3ccc(F)c(O)c3)nc3sccn23)n1)c1ccc(F)cc1`, for which the growth is 9.5% (active).
To `COc1cc(OC)cc(C2C3=C(COC3=O)Nc3cc(OC)ccc32)c1` (stereo not given) belongs 0.152% (active); to `Cc1cccc(Oc2ccc(Nc3ncnc4ccc(NC(=O)CNCCO)cc34)cc2Cl)c1`, 38.4%; to `C/C(=C(/c1ccccc1)c1ccc(OCC(O)CN2CCOCC2)cc1)c1ccccc1` (stereo not given), 13.1%.
In the case of `CCCCN(CCCC)CCc1c(C)cc(C)c(CCN(CCCC)CCCC)c1O`, the growth is 11.9%.
Take `COC(=O)C(c1ccccc1)C(CC(=O)c1ccccc1)c1ccccc1` (stereo not given): the growth is 79.1%.
To `CCC(=O)c1ccc(O)c(OC)c1` belongs 103%; to `COc1cccc(-c2nc3occn3c2-c2ccnc(NCCCNS(=O)(=O)c3cccc(F)c3)n2)c1`, 50.7%.
On to `N/C(=N\N=C\c1cc2ccccc2s1)N/N=C/c1cc2ccccc2s1`, for which the growth is 108%.
On to `OC(c1ccccc1)c1ccccn1` (stereo not given), for which the growth is 89.3%.
For the molecule `COc1ccc(-c2nc(N/N=C/c3ccco3)nc(N3CCOCC3)c2C#N)cc1`, the growth was 91%.
Then `CCCN=C(N)c1ccc(NC(=O)c2ccc(C(=O)Nc3ccc(C(N)=NCCC)cc3)cc2)cc1`, with 102%.
With `O=C(NCCN1CCOCC1)OCc1nc2nc(Cl)nc(N3CCOCC3)c2[nH]1`, the growth was 122%.
For `CCCNC(=O)Oc1ccc(/C(=C(\C)c2ccccc2)c2ccc(OCCN3CCCCC3)cc2)cc1`, the growth was 4.11% (active).
In the case of `COc1ccc(C(=O)/C=C/c2c(OC)cc(OC)cc2OC)c(OC)c1`, the growth is 1.7% (active).
Then `CC(=O)N1N=C(c2cccc(Nc3ccncc3)c2)CC1c1ccc2c(c1)OCO2` (stereo not given), with 32.7%; and `COc1cc(Nc2cc(O)c3c(=O)cc(-c4ccccc4)oc3c2)cc(OC)c1`, with 3.58% (active).
Regarding `O=S(=O)(c1cccc(NC2=Nc3cccc4cccc2c34)c1)N1CCCC1`, the growth is 67.4%.
